Results as given in PubChem BioAssay.
Calls of active or inactive are those of the source.

assay: optical density change of DRC41 E. coli – strain DRC41, OD650, 24 h, E. coli filamentation project, primary screen (AID 1093);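 further: MC1000 strain lacking acrAB efflux and sulA so SOS filamentation is blocked; test concentration not given here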; settings: E. coli DRC41 growth, higher = more signal, called active from +8 up or from −8 down

Row | SMILES | z-score
1 | CON=C[C@@H](NS(=O)(=O)c1ccc(C)cc1)[C@H](C)C=CCC(=O)OC | 0.306 (inactive)
2 | COc1cccc([C@H]2Oc3ccc(OC)cc3C(=NO[C@H](C)c3cn([C@H](CO)Cc4ccccc4)nn3)[C@@H]2O)c1 | 0.928 (inactive)
3 | COc1ccc(COC(=O)NN=C2C[C@@H](O)[C@@H](O)[C@@H]3[C@@H]4C(=O)N(c5cccc(Oc6ccccc6)c5)C(=O)[C@@H]4CC[C@@H]23)cc1 | 0.301 (inactive)
4 | CO[C@@H]1COC(=O)CC=C[C@H](C)[C@H](OC)COC(=O)[C@H](C)NC(=O)CC=C[C@H]1C | 1.2 (inactive)
5 | O=C1C[C@@H](O)[C@@H](O)[C@@H]2[C@@H]3C(=O)N(C[C@@H]4CCCO4)C(=O)[C@@H]3CC[C@H]12 | 0.701 (inactive)
6 | COC(=O)[C@@H]1CC[C@@H](C)[C@H](c2ccc(Br)cc2)N1 | 0.104 (inactive)
7 | COC(=O)[C@@H]1CC[C@H](C)[C@@H](c2ccc(C)cc2)N1C(=O)c1ccc(C=NO[C@H](C)c2cn([C@@H]3COC[C@H]3O)nn2)cc1 | 1.67 (inactive)
8 | Cn1c(=O)n2n(c1=O)[C@H]1[C@H](O)[C@@H]3O[C@@H]3C(=NOCc3ccccc3)[C@H]1CC2 | 0.703 (inactive)
9 | CCOC(=O)NN=C1C[C@@H](O)[C@@H](O)[C@@H]2[C@@H]3C(=O)N(c4cccc(Oc5ccccc5)c4)C(=O)[C@@H]3CC[C@@H]12 | 0.205 (inactive)
10 | COC(=O)[C@H](C)NC(=O)CCC1CC(OC(=O)NCc2cccc3ccccc23)CC2(CCCC(COC(=O)NCC(c3ccccc3)c3ccccc3)O2)O1 (some centres not stated) | 0.0609 (inactive)
11 | Cc1ccc(S(=O)(=O)n2c3ccccc3c3nnc(C(=O)c4ccccc4)nc32)cc1 | 0.878 (inactive)
12 | COC(=O)C=CCCc1coc(C=CCNC(=O)OC)n1 | -1.42 (inactive)
13 | CON=C1[C@H]2CCn3c(=O)n(-c4ccccc4)c(=O)n3[C@H]2[C@H](O)[C@@H]2O[C@H]12 | -0.114 (inactive)
14 | CC(C)=CCCC(C)=CCON=C1C[C@@H](O)[C@@H](O)[C@@H]2[C@@H]3C(=O)N(C4CCCCC4)C(=O)[C@@H]3CC[C@@H]12 | -0.257 (inactive)
15 | O=C1[C@H]2[C@H]3[C@H](O)[C@H](O)CC(=NOC[C@@H](O)COCc4ccco4)[C@H]3CC[C@H]2C(=O)N1C[C@@H]1CCCO1 | 0.0018 (inactive)
16 | O=C(NN=C1C[C@@H](O)[C@@H](O)[C@@H]2[C@@H]3C(=O)N(C[C@@H]4CCCO4)C(=O)[C@@H]3CC[C@@H]12)OCc1ccccc1 | -0.202 (inactive)
17 | COc1ccc(C#C[C@@H]2C=C[C@H](OC(C)=O)[C@@H](COC(C)=O)O2)cc1 | 1.04 (inactive)
18 | CC(C)CON=C1C[C@@H](O)[C@@H](O)[C@@H]2[C@@H]3C(=O)N(c4cccc(Oc5ccccc5)c4)C(=O)[C@@H]3CC[C@@H]12 | -0.961 (inactive)
19 | CCOC(=O)[C@H](CC(C)C)NC(=O)CCC1CC(OC(=O)NCc2cccc3ccccc23)CC2(CCCC(COC(=O)NCc3cccc(C(F)(F)F)c3)O2)O1 (some centres not stated) | 0.294 (inactive)
20 | C#CCCCON=C1C[C@@H](O)[C@@H](O)[C@@H]2[C@@H]3C(=O)N(Cc4ccccc4)C(=O)[C@@H]3CC[C@@H]12 | 0.49 (inactive)
21 | COc1ccc(O[C@H]2C=C[C@@H](c3ccccc3)O[C@@H]2CON=CC[C@@H]2C=C[C@H](OC(C)=O)[C@@H](COC(C)=O)O2)cc1 | 0.363 (inactive)
22 | CC(C)(C)N1C(=O)[C@H]2[C@H]3[C@H](O)[C@H](O)CC(=O)[C@H]3CC[C@H]2C1=O | -0.29 (inactive)
23 | Cc1cc2c(nc1C)CCCCN2CC(C)ON=C[C@@H](C)[C@H](OCc1ccccc1)C(C)C (some centres not stated) | 0.162 (inactive)
24 | C#CCCCON=C1C[C@@H](O)[C@@H](O)[C@@H]2[C@@H]3C(=O)N(CCC(=O)OCC)C(=O)[C@@H]3CC[C@H]12 | 0.299 (inactive)
25 | CCOC(=O)[C@H](CC(C)C)NC(=O)CCC1CC(OC(=O)NCc2cccc3ccccc23)CC2(CCCC(COC(=O)NCCOC)O2)O1 (some centres not stated) | -0.157 (inactive)
26 | COc1ccc(COC(=O)NN=C2C[C@@H](O)[C@@H](O)[C@@H]3[C@@H]4C(=O)N(c5ccc(F)cc5F)C(=O)[C@@H]4CC[C@H]23)cc1 | 0.0412 (inactive)

assay: probe aLefty2 binding to arrayed compounds – biochemical, biotinylated probe, 635/667 nm fluorescence, primary screen (AID 1094); settings: small-molecule microarray, higher = more signal;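 further: score merges spot fluorescence near 667 nm with spot signal-to-noise ratio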

Row | SMILES | composite z-score
27 | CC(C)=NO[C@H](C)c1cn([C@H](CO)Cc2ccccc2)nn1 | -0.166
28 | CCOC(=O)[C@H](CC(C)C)NC(=O)CCC1CC(OC(=O)NCc2cccc3ccccc23)CC2(CCCC(COC(=O)NCCOc3ccccc3)O2)O1 (some centres not stated) | -0.177
29 | O=C1C[C@@H](O)[C@@H](O)[C@@H]2[C@@H]3C(=O)N(C[C@@H]4CCCO4)C(=O)[C@@H]3CC[C@@H]12 | -0.0708
30 | CCOC(=O)[C@H](CC(C)C)NC(=O)CCC1CC(OC(=O)NCc2cccc3ccccc23)CC2(CCCC(COC(=O)NCCc3ccc(Cl)cc3)O2)O1 (some centres not stated) | -0.188
31 | CO[C@H]1COC(=O)CC=C[C@@H](C)[C@H](NS(=O)(=O)c2ccc(C)cc2)COC(=O)CCC[C@@H]1C | -0.122
32 | CO[C@H]1COC(=O)[C@H](C)NC(=O)CC=C[C@@H](C)[C@H](OC)COC(=O)[C@@H](OCc2ccccc2)C=C[C@@H]1C | -0.166
33 | CCCNC(=O)OC[C@H]1O[C@H](CCON=C(C)CCN2CCCc3nc(C)c(C)cc32)C=C[C@@H]1Oc1ccc(OC)cc1 | 0.0408
34 | C#CCCCON=C1C[C@@H](O)[C@@H](O)[C@@H]2[C@@H]3C(=O)N(CC)C(=O)[C@@H]3CC[C@@H]12 | -0.0478
35 | COC(=O)[C@H](C)NC(=O)CCC1CC(OC(=O)NCc2ccc3c(c2)OCO3)CC2(CCCC(COC(=O)NCC3CCCCC3)O2)O1 (some centres not stated) | -0.0576
36 | CO[C@H]1COC(=O)CC=C[C@@H](C)[C@H](OC)COC(=O)[C@@H]2CCCN2C(=O)CC=C[C@@H]1C | -0.229
37 | CON=C[C@@H](NS(=O)(=O)c1ccc(C)cc1)[C@H](C)C=CCC(=O)OC | -0.138
38 | COc1cccc([C@H]2Oc3ccc(OC)cc3C(=NO[C@H](C)c3cn([C@H](CO)Cc4ccccc4)nn3)[C@@H]2O)c1 | -0.126
39 | COc1ccc(COC(=O)NN=C2C[C@@H](O)[C@@H](O)[C@@H]3[C@@H]4C(=O)N(c5cccc(Oc6ccccc6)c5)C(=O)[C@@H]4CC[C@@H]23)cc1 | 0.162
40 | CO[C@@H]1COC(=O)CC=C[C@H](C)[C@H](OC)COC(=O)[C@H](C)NC(=O)CC=C[C@H]1C | -0.228
41 | O=C1C[C@@H](O)[C@@H](O)[C@@H]2[C@@H]3C(=O)N(C[C@@H]4CCCO4)C(=O)[C@@H]3CC[C@H]12 | -0.108
42 | COC(=O)[C@@H]1CC[C@@H](C)[C@H](c2ccc(Br)cc2)N1 | -0.0943
43 | COC(=O)[C@@H]1CC[C@H](C)[C@@H](c2ccc(C)cc2)N1C(=O)c1ccc(C=NO[C@H](C)c2cn([C@@H]3COC[C@H]3O)nn2)cc1 | -0.138
44 | Cn1c(=O)n2n(c1=O)[C@H]1[C@H](O)[C@@H]3O[C@@H]3C(=NOCc3ccccc3)[C@H]1CC2 | -0.185

Row | SMILES | composite z-score
45 | CCOC(=O)NN=C1C[C@@H](O)[C@@H](O)[C@@H]2[C@@H]3C(=O)N(c4cccc(Oc5ccccc5)c4)C(=O)[C@@H]3CC[C@@H]12 | -0.335
46 | COC(=O)[C@H](C)NC(=O)CCC1CC(OC(=O)NCc2cccc3ccccc23)CC2(CCCC(COC(=O)NCC(c3ccccc3)c3ccccc3)O2)O1 (some centres not stated) | -0.166
47 | Cc1ccc(S(=O)(=O)n2c3ccccc3c3nnc(C(=O)c4ccccc4)nc32)cc1 | -0.122
48 | COC(=O)C=CCCc1coc(C=CCNC(=O)OC)n1 | 0.17
49 | CON=C1[C@H]2CCn3c(=O)n(-c4ccccc4)c(=O)n3[C@H]2[C@H](O)[C@@H]2O[C@H]12 | -0.205
50 | CC(C)=CCCC(C)=CCON=C1C[C@@H](O)[C@@H](O)[C@@H]2[C@@H]3C(=O)N(C4CCCCC4)C(=O)[C@@H]3CC[C@@H]12 | -0.15
51 | O=C1[C@H]2[C@H]3[C@H](O)[C@H](O)CC(=NOC[C@@H](O)COCc4ccco4)[C@H]3CC[C@H]2C(=O)N1C[C@@H]1CCCO1 | -0.138
52 | O=C(NN=C1C[C@@H](O)[C@@H](O)[C@@H]2[C@@H]3C(=O)N(C[C@@H]4CCCO4)C(=O)[C@@H]3CC[C@@H]12)OCc1ccccc1 | -0.27
53 | COc1ccc(C#C[C@@H]2C=C[C@H](OC(C)=O)[C@@H](COC(C)=O)O2)cc1 | 0.0164
54 | CC(C)CON=C1C[C@@H](O)[C@@H](O)[C@@H]2[C@@H]3C(=O)N(c4cccc(Oc5ccccc5)c4)C(=O)[C@@H]3CC[C@@H]12 | -0.131
55 | CCOC(=O)[C@H](CC(C)C)NC(=O)CCC1CC(OC(=O)NCc2cccc3ccccc23)CC2(CCCC(COC(=O)NCc3cccc(C(F)(F)F)c3)O2)O1 (some centres not stated) | -0.251
56 | C#CCCCON=C1C[C@@H](O)[C@@H](O)[C@@H]2[C@@H]3C(=O)N(Cc4ccccc4)C(=O)[C@@H]3CC[C@@H]12 | -0.0409
57 | COc1ccc(O[C@H]2C=C[C@@H](c3ccccc3)O[C@@H]2CON=CC[C@@H]2C=C[C@H](OC(C)=O)[C@@H](COC(C)=O)O2)cc1 | -0.107
58 | CC(C)(C)N1C(=O)[C@H]2[C@H]3[C@H](O)[C@H](O)CC(=O)[C@H]3CC[C@H]2C1=O | -0.211
59 | Cc1cc2c(nc1C)CCCCN2CC(C)ON=C[C@@H](C)[C@H](OCc1ccccc1)C(C)C (some centres not stated) | -0.204
60 | C#CCCCON=C1C[C@@H](O)[C@@H](O)[C@@H]2[C@@H]3C(=O)N(CCC(=O)OCC)C(=O)[C@@H]3CC[C@H]12 | -0.104
61 | CCOC(=O)[C@H](CC(C)C)NC(=O)CCC1CC(OC(=O)NCc2cccc3ccccc23)CC2(CCCC(COC(=O)NCCOC)O2)O1 (some centres not stated) | -0.0633
62 | COc1ccc(COC(=O)NN=C2C[C@@H](O)[C@@H](O)[C@@H]3[C@@H]4C(=O)N(c5ccc(F)cc5F)C(=O)[C@@H]4CC[C@H]23)cc1 | 0.469
